The target of test [1] is Albumin (Bos taurus) (UniProt P02769). The test is described as follows: compounds binding labelled BSA control protein – biochemical, small-molecule microarray, Alexa647 label, 635/667 nm fluorescence, artefact control for SMM control protein annotation, profiling panel (AID 1118).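 Also: score merges 667 nm emission intensity and signal-to-noise per printed compound spot.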 To be noted: BSA-A647 binding, fluorescence 635 nm, higher = more signal.
Test [2] can be described thus: probe aXIP binding to arrayed compounds – biochemical, NeuroSMM set, 635/667 nm fluorescence, primary screen (AID 1119).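 Also: probe is the protein aXip251-270 applied at 1 µg/mL to compound-printed slides; binding of probe to printed compounds measured as 667 nm fluorescence plus signal to noise.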 The following applies: small-molecule microarray, higher = more signal, called active from +8 up or from −8 down.
Test [3] in a line: probe aNOTCH3 binding on compound microarray – biochemical, small-molecule microarray, 635/667 nm fluorescence, primary screen (AID 1120).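 Also: probe is a biotin-tagged antibody raised against NOTCH3 rather than NOTCH3 protein; score merges spot fluorescence near 667 nm with spot signal to noise.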 To be noted: higher = more signal.
Test [4] is described as follows: probe aNOTCH2 binding on compound microarray – biochemical, small-molecule microarray, 635/667 nm fluorescence, primary screen (AID 1121).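 Also: score merges feature fluorescence read at 667 nm with its signal to noise.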 To be noted: higher = more signal.
Test [5] concerns the target Carbonic anhydrase 2 (Homo sapiens) (UniProt P00918). Briefly: compounds binding carbonic anhydrase 2 – biochemical, small-molecule microarray, Alexa647-labelled CAII, profiling panel (AID 1122). To be noted: CAII-A647 binding fluorescence, higher = more signal.
The nature of test [6]: COS7 lysate on small-molecule microarray, probe aHis, 635 nm (AID 1123).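 Also: z-score combines 667nm fluorescence intensity with signal-to-noise per printed compound spot.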 The following applies: COS7 cell lysate, fluorescence, higher = more signal.
Test [7] is described as follows: probe aLAP1 signal on lysate-treated microarray – cell lysate, small-molecule microarray, COS7 lysate, primary screen (AID 1124).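 Also: lysate comes from COS7 cells expressing LAP1 and is applied at 0.3 µg/mL; score merges spot fluorescence near 667 nm with signal-to-noise over triplicate slides.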 To be noted: probe aLAP1, fluorescence, higher = more signal.
Test [8] has as its system Sam68 (KHDRBS1). Briefly: compounds binding KHDRBS1 protein – biochemical, small-molecule microarray, 635 nm fluorescence, primary screen (AID 1125).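 Also: score merges 667 nm channel intensity with signal to noise over triplicate slides.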 To be noted: higher = more signal.
Test [9] concerns Chordin-like protein 2 (CHRDL2). The test is described as follows: compounds binding chordin-like 2 – biochemical, small-molecule microarray, 635 nm fluorescence, primary screen (AID 1126).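 Also: printed compound slides probed with Chrdl2 protein at 4 µg/mL for 1 h at 4 C; score merges 667 nm emission intensity with signal to noise over three replicate slides.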 To be noted: fluorescence 635 nm, higher = more signal.
Test [10] concerns the target Concanavalin-A (Canavalia ensiformis) (UniProt P02866). The test is described as follows: compounds binding concanavalin A lectin – biochemical, small-molecule microarray, Alexa647 label, 635 nm, artefact control for SMM control protein annotation, primary screen (AID 1127).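 Also: z combines 667 nm emission intensity with signal-to-noise across three replicate slides.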 To be noted: ConA-A647 binding fluorescence, higher = more signal.
Test [11] in a line: compounds binding Alexa647 anti-His antibody – biochemical, small-molecule microarray, 635 nm fluorescence, artefact control for SMM control protein annotation, primary screen (AID 1128).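 Also: score merges feature fluorescence with signal-to-noise for each printed compound spot.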 To be noted: higher = more signal.
Test [12] deals with Human papillomavirus type 1a E7 protein (residues 1-88). The test is described as follows: HPV1a E7 small-molecule binders, primary screen, biochemical, small-molecule microarray, residues 1-88, 635 nm (AID 1129). To be noted: small-molecule microarray binding, fluorescence 635 nm; higher = more signal.
The target of test [13] is Focal adhesion kinase 1 (Homo sapiens) (UniProt Q05397). The test is described as follows: PTK2 protein binding on printed compound slides – biochemical, small-molecule microarray, 635/667 nm fluorescence, BSA, DTT, primary screen (AID 1130).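 Also: composite of spot emission at 667 nm and signal to noise over triplicate slides.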 The following applies: 635 nm fluorescence, higher = more signal.
Chain of Focal adhesion kinase 1 (Homo sapiens) (Q05397 whole entry, looked up): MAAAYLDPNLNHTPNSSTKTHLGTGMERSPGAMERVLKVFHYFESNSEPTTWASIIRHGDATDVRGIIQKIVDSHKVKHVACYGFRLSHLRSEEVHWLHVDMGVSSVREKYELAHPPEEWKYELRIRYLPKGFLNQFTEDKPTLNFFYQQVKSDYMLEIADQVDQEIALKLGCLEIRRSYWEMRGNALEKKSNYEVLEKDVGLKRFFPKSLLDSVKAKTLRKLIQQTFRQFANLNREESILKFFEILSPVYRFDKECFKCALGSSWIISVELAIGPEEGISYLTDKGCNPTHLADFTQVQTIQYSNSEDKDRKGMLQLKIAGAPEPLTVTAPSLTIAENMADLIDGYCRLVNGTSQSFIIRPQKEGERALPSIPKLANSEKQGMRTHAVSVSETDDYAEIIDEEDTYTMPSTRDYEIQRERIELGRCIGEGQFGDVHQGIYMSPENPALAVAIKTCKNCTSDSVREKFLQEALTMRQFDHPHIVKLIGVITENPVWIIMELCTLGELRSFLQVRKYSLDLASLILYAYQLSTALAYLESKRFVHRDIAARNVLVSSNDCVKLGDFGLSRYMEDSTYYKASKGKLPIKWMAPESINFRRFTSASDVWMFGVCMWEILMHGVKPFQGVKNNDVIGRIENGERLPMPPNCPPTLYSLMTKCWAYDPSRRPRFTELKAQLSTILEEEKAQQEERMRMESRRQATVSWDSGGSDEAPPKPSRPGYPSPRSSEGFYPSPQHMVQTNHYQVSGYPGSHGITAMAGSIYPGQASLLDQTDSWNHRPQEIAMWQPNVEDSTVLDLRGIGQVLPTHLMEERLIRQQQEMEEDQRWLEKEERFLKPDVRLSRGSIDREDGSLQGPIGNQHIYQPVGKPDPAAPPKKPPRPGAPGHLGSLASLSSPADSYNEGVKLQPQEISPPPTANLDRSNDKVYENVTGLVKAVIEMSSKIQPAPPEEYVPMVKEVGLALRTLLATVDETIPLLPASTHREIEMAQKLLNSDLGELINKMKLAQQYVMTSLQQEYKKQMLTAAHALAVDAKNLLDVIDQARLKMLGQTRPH
In test [14] the test system is Fibrinogen (Alexa647-labelled). Briefly: Alexa647-fibrinogen binding to printed small molecules – biochemical, small-molecule microarray, 635/667 nm fluorescence, artefact control for SMM control-protein annotation, profiling panel (AID 1131).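 Also: z-score merges 667 nm fluorescence with per-spot signal-to-noise over triplicate slides.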 To be noted: fibrinogen-A647 binding fluorescence, higher = more signal.
The target in test [15] is Follistatin (Homo sapiens) (UniProt P19883). The test is described as follows: FST protein binding to printed compounds – biochemical, small-molecule microarray, 635/667 nm fluorescence, primary screen (AID 1132). To be noted: 635 nm fluorescence, higher = more signal.
Chain of Follistatin (Homo sapiens) (P19883 whole entry, looked up): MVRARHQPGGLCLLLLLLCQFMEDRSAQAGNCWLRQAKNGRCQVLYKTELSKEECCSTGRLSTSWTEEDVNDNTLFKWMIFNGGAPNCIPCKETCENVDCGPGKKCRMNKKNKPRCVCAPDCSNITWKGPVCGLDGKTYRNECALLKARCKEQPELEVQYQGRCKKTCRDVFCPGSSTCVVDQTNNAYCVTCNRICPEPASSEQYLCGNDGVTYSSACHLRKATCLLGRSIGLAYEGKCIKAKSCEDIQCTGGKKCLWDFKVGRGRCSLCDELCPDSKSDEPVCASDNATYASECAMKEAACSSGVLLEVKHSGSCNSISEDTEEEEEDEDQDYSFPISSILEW
In test [16] the target is Fibroblast growth factor 2 (Homo sapiens) (UniProt P09038). The test is described as follows: basic fibroblast growth factor binding to printed compounds – biochemical, small-molecule microarray, 635/667 nm fluorescence, primary screen (AID 1133). To be noted: FGF2, fluorescence 635/667, higher = more signal.
Chain of Fibroblast growth factor 2 (Homo sapiens) (P09038 whole entry, looked up): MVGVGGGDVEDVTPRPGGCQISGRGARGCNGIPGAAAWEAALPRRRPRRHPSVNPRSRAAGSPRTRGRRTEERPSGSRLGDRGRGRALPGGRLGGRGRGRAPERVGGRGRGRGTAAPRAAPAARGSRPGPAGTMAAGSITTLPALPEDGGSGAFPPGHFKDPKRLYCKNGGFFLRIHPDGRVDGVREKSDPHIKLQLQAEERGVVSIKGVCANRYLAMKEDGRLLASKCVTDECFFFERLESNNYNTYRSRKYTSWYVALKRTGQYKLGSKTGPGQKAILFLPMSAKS
Test [17] in a line: JC-1 mitochondrial potential readout, lung cancer cells – cell-based, A549, JC-1 fluorescence, basal, 24 h, 100 nL, profiling panel (AID 1138).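 Also: A549 lung adenocarcinoma cells under basal conditions with no added stimulus; test concentration not given here.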 To be noted: higher = more signal.
Test [18] relates to Lefty1. Briefly: Lefty1 protein binding to printed compounds – biochemical, small-molecule microarray, 635/667 nm fluorescence, primary screen (AID 1139). The following applies: fluorescence 635/667, higher = more signal.
In test [19] the test system is wheat germ agglutinin (Triticum aestivum), Alexa647-labelled. The test is described as follows: Alexa647-WGA lectin binding to printed small molecules – biochemical, small-molecule microarray, 635/667 nm fluorescence, artefact control for SMM control-protein annotation, profiling panel (AID 1140).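 Also: score merges 667 nm feature emission with signal to noise over triplicate slides.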 The following applies: WGA-A647 binding, 635 nm fluorescence, higher = more signal.

Test [20] concerns the target Luciferin 4-monooxygenase (Photinus pyralis) (UniProt P08659). Briefly: inhibition of purified Photinus pyralis luciferase – biochemical, luminescence, purified enzyme, 2006 set, primary screen (AID 1141).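 Also: cell-free assay with purified firefly luciferase at 100 ng per well in PBS; test concentration not given here.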 The following applies: purified firefly luciferase, SteadyGlo luminescence, 30 min; higher = more signal, called active from +8 up or from −8 down.

Drawing on PubChem BioAssay, this text covers composite z-score, composite Z-score and z-score for five molecules.

Activity calls are given as the source filed them.

Chain of Albumin (Bos taurus) (P02769 whole entry, looked up): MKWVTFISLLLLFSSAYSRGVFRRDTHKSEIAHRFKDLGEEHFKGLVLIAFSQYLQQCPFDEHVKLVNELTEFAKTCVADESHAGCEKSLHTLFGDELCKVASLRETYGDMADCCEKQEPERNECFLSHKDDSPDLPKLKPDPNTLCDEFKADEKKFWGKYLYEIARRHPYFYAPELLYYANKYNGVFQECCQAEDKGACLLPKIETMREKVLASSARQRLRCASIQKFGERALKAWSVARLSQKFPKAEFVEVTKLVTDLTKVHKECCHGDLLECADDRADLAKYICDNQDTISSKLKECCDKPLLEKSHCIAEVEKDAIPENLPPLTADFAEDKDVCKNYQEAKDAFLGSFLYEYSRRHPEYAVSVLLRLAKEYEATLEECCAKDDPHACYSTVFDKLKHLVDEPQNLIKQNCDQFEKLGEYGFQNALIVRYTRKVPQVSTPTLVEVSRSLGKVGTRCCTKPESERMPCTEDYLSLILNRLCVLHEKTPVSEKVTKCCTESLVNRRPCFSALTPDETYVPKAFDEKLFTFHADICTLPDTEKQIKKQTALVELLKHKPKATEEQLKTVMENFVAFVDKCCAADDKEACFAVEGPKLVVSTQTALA
Chain of Luciferin 4-monooxygenase (Photinus pyralis) (P08659 whole entry, looked up): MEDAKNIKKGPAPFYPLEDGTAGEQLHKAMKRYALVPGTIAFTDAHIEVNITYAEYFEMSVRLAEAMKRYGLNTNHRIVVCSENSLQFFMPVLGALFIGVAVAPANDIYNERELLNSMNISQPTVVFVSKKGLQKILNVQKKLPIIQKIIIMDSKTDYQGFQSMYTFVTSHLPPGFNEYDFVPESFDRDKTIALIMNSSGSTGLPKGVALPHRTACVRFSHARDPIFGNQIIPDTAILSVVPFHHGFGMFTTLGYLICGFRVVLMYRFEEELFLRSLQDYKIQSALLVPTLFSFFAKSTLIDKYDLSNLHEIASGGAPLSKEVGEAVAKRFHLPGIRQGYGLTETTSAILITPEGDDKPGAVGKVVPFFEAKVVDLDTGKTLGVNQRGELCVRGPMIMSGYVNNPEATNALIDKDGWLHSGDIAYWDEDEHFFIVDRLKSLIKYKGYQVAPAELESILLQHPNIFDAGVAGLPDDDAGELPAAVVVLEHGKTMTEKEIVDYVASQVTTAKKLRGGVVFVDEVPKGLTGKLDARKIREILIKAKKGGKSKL
Chain of Concanavalin-A (Canavalia ensiformis) (P02866 whole entry, looked up): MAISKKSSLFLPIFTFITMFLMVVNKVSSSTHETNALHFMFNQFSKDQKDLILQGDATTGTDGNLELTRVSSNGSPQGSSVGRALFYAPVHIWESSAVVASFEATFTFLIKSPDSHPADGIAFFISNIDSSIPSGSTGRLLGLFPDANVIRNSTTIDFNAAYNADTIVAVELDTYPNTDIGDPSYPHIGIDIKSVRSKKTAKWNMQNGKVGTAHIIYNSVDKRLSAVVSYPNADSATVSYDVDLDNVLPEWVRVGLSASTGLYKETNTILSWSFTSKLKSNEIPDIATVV

For `C#CCOc1ccc(C[C@H]2C(=O)O[C@H](Cc3ccccc3)[C@H](/C=C/C3CC3)N2CC#C)cc1`, the composite z-score is -0.0855 in [1]; -0.165 in test [3]; -0.172 in test [4]; 0.643 in test [5]; -0.104 in [6]; 0.0683 in test [7]. The composite z-score in test [8] is -0.0391; in [9], 0.445; in test [10], -0.224; in test [11], -0.146; in [12], 0.128; in test [13], 0.386. For the same molecule, the composite z-score in [14] was 0.273; in test [15], -0.322; in test [16], -0.349; in test [18] it was -0.433; in test [19] it was -0.311. The composite Z-score in [2] was 0.319 (inactive). Further, the z-score was 4.32 in test [17] and -0.968 (inactive) in test [20].
As to `CO[C@H]1O[C@H](CO)[C@@H](OC(=O)Nc2ccccc2)[C@H](OC(=O)Nc2ccccc2-c2ccccc2)[C@H]1OC(=O)Nc1ccccc1-c1ccccc1`, the composite z-score in [1] is 0.925; in test [3], -0.0903; in test [4], -0.103; in [5] it was 0.556; in test [6], 1.63; in test [7], 0.463. The composite z-score in test [8] was 1.3; in test [9] it was -0.159; in [10] it was 1.19; in test [11] it was 2.03; in [12] it was 1.23; in test [13] it was 1.17. Further, the composite z-score was found to be 0.903 in test [14]; 0.754 in [15]; 0.292 in test [16]; 0.601 in test [18]; 1.19 in test [19]. Further, the composite Z-score in [2] was 0.563 (inactive). For the same molecule, the values for the z-score in test [17] and in [20] were -1.05 and -0.864 (inactive), respectively.
In the case of `CCCCC(=C=CC[C@H](O)c1cccc(OCCO)c1)CCO`, the composite z-score in test [1] is 0.15; in test [3], -0.0699; in [4] it was -0.162; in test [5], 0.681; in [6], 0.24; in test [7], 0.133. Also, the composite z-score is -0.319 in test [8]; -0.361 in test [9]; -0.245 in [10]; 0.0233 in test [11]; -0.282 in test [12]; 0.44 in [13]. Moreover, the composite z-score in test [14] is -0.644; in test [15], 0.455; in [16], 0.287; in [18] it was -0.103; in [19] it was -0.602. For the same molecule, the composite Z-score in [2] is -0.434 (inactive). Besides, the z-score in [17] is 1.97; in test [20], -0.835 (inactive).
For `CC(=O)OC(C/C=C\B1OC(C)(C)C(C)(C)O1)c1ccccc1` (stereo not given), the composite z-score was -0.274 in [1]; -0.146 in [3]; -0.166 in [4]; -0.411 in test [5]; -0.279 in test [6]; -0.0949 in test [7]. In addition, the composite z-score in test [8] is 0.0684; in [9], 1.09; in test [10] it was -0.923; in test [11] it was -0.0541; in test [12], -0.373; in test [13], -0.379. Also, the composite z-score in [14] is 0.221; in test [15], 0.0255; in test [16] it was -0.377; in [18], -0.0863; in [19], -0.405. In test [2], the composite Z-score is -0.806 (inactive). Further, the figures for the z-score in [17] and in test [20] were 1.45 and -1.54 (inactive), respectively.
For `COC(=O)c1c(CC[C@@H](CO)NC(=O)Nc2ccc(OC)cc2)oc(C(=O)Cc2ccccc2)c1C(=O)OC`, the composite z-score in test [1] is 0.771; in test [3], -0.004; in [4], -0.0776; in test [5], 0.656; in test [6], 0.261; in test [7], 0.21. The composite z-score in test [8] was 0.603; in test [9], 0.12; in [10], 0.688; in [11], -0.177; in test [12], 0.45; in test [13], -0.181. Besides, the composite z-score in test [14] was found to be 0.211; in test [15] it was 0.473; in test [16], 0.434; in [18], 1.08; in [19], 0.371. In addition, the composite Z-score in test [2] is 0.466 (inactive). The z-score in test [17] is 1.02; in test [20], -1.37 (inactive).
